The campaign covered roughly 69,000 compounds. About 8,600 (12%) showed an effect of 50% or more. This is one part of a sample in which strong results are shown more often than they occur.

The test system of the test is Plasmodium berghei. Put plainly: Screen against P. berghei liver stage (PbLuc), transformed with Luciferase, at 10uM. The class given is functional, HepG2. The conditions noted are these: tested at 10 uM.
On to `Cc1nc(C)c(C(=O)NCCOc2ccc(C(F)(F)F)cn2)o1`, for which the INHIBITION came to 64.4%.

Regarding `CC1CCCCN1C(=O)COc1nc(C(C)(C)C)no1` (stereo not drawn), the INHIBITION came out at -29.2%.

`Oc1cc(-c2ccccn2)nc(C2CCN(Cc3ccncc3)CC2)n1`: the INHIBITION is on record as -44.8%.

For the molecule `CS(=O)(=O)CCn1ccc(NC(=O)CCc2cccc(F)c2)n1`, the INHIBITION was determined as 13.8%.

In the case of `Cc1ccc(CN2CCC3(CCCC(=O)N3)CC2)s1`, the INHIBITION was determined as -24.5%.

`Cc1ccccc1C1(CNC(=O)c2ccc(S(C)(=O)=O)cc2)CC1`: the INHIBITION worked out at 30.3%.

As to `COc1ccc(Nc2nc(N)c(C(C)=O)s2)cc1OC`, the INHIBITION is 27.5%.

For the molecule `CO[C@@H]1CC[C@H]2[C@H]1OCCN2C(=O)c1nn(C)c2ccccc12`, the INHIBITION was found to be -9.23%.

On to `Cc1cncnc1C1CCN(CCO)CC1`, for which the INHIBITION is given as -20.6%.

In the case of `CCOc1ccccc1C(=O)Nn1c(C)cc(C)cc1=O`, the INHIBITION was 44.1%.

In the case of `Cn1nc(Cn2cccc2)c2c1CN(Cc1ccsc1)C2`, the INHIBITION was -5.08%.

For the molecule `CC1(c2ccc(Br)cc2)CC(=O)N(CC(N)=O)C1=O` (stereo not drawn), the INHIBITION worked out at 51.8%.

For the molecule `CN(C)C(C(=O)N1CCSCC1)c1ccccc1F` (stereo not drawn), the INHIBITION was 32.8%.

Regarding `O=C(c1cnc2ccccc2c1)N1CCCC(O)(CN2CCCC2)C1` (stereo not drawn), the INHIBITION is 16.2%.

`CN1CCO[C@@H]2CN(S(=O)(=O)c3ccccc3F)CC[C@@H]2C1`: the INHIBITION came out at 21.7%.

With `COc1c(C2CCCN2C(=O)c2sc(C)nc2C)c(C)nn1C` (stereo not drawn), the INHIBITION is reported as 8.64%.

With `N#Cc1ccc(CNC(=O)NC2CCN(c3ncccn3)CC2)cc1`, the INHIBITION was 23.3%.

Consider `O=C(NC1CC1)c1cc2c(nc1O)CC(c1cccs1)CC2=O` (stereo not drawn), for which the INHIBITION amounted to 75.2%.

For `CN1CCC(c2nnc(CN3CCOCC3)n2C)CC1`, the INHIBITION was determined as 27.7%.

On to `CN(C)C(=O)C1CN(Cc2ccccc2)CCN(S(C)(=O)=O)C1` (stereo not drawn), for which the INHIBITION is 32.4%.

Take `Cc1nc(CN2CCN(CC(O)CN3CCOCC3)CC2)oc1C` (stereo not drawn): the INHIBITION is reported as 4.34%.

As for `Cc1cccc(=O)n1CCCNc1ncnc2c1CCNCC2`, the INHIBITION worked out at -1.98%.

As for `Cn1ncnc1CNc1ccc2c(c1)N(C(=O)OC(C)(C)C)CCC2`, the INHIBITION came to 52.4%.

Regarding `CC(C)C[C@@H](CO)n1cc(-c2cncnc2)nn1`, the INHIBITION is on record as 28.4%.

`CC(NC(=O)NCc1ccccn1)c1ccc2c(c1)CCC(=O)N2` (stereo not drawn): the INHIBITION was found to be -75.2%.

Regarding `CN(C)CCOCc1cncc2c1CCN(C(=O)C1CCOCC1)C2`, the INHIBITION is given as 55.4%.

As for `c1csc(CN2Cc3[nH]nc(COCC4CC4)c3C2)c1`, the INHIBITION was 46.7%.

`CCC(=O)Nc1cc(Br)cnc1OCC(F)(F)F`: the INHIBITION came out at 67.1%.

In the case of `c1ccc(Cc2nc(CN3CCCC3Cn3cncn3)cs2)cc1` (stereo not drawn), the INHIBITION stood at 23.5%.

Turning to `O=C(CCNc1ccccc1)NC1CCN(C(=O)C2CCCCC2)CC1`, the INHIBITION is recorded as 27.6%.

As to `CN(C)CC1CN(Cc2coc(-c3ccccc3Cl)n2)CCO1` (stereo not drawn), the INHIBITION came out at 25.3%.

Take `O=C(C1CCOCC1)N1CCO[C@H]2[C@H](OCC3CC3)CC[C@@H]21`: the INHIBITION worked out at -37.4%.

As for `Cc1ccc(-c2noc(C3CCN3C(=O)c3ccc(=O)[nH]n3)n2)s1` (stereo not drawn), the INHIBITION worked out at 4.505%.

As to `COC1CCN(c2ccc(F)cc2CN(C)CC(N)=O)CC1`, the INHIBITION came out at -3.83%.

Turning to `O=S(=O)(C1CC1)N1CCO[C@H]2[C@H](Oc3cccnc3)CC[C@@H]21`, the INHIBITION is reported as -21.1%.

`COc1ccc(C(=O)N2CCCCC2c2nccs2)c(OC)c1` (stereo not drawn): the INHIBITION is listed as 7.12%.

In the case of `C=c1ncsc1=C1NN=C(C2CCCN2C(=O)c2ccn(CC)n2)O1` (stereo not drawn), the INHIBITION is 9.535%.

Regarding `Cc1nccc([C@H]2C[C@@H]3CCN(S(C)(=O)=O)C[C@H]3O2)n1`, the INHIBITION worked out at 33.2%.

As for `Cc1ccc(CN(C)Cc2cnc(N3CCOCC3)s2)o1`, the INHIBITION was 35.8%.

With `O=C(Cc1ccc2c(c1)OCCO2)NCc1ccc(-n2cncn2)nc1`, the INHIBITION worked out at 19.2%.

`O=C1COC2(CCN(C(=O)c3ccco3)CC2)CN1Cc1cccnc1`: the INHIBITION is on record as 43.2%.

Turning to `O=C(O)c1cccc(CN2CCC(c3ccnc4ccnn34)CC2)c1`, the INHIBITION is recorded as 28%.

With `Cc1cc(=O)n2ncnc2n1CC(O)c1ccccc1` (stereo not drawn), the INHIBITION was 62.9%.

`Cc1nc(CC(=O)N2CCc3nc(-c4cnccn4)nc(O)c3C2)cs1`: the INHIBITION is given as 59.3%.

On to `O=C(Nc1ccccn1)c1nc(N2CCCC2)ncc1Cl`, for which the INHIBITION was -4.48%.

Regarding `Cc1ccc(-c2nc(CN3CCC(N4CCNC4=O)CC3)co2)cc1`, the INHIBITION was 26.5%.

Regarding `O=S(=O)(Cc1ccc(F)cc1)NCc1nnc2n1CCC2`, the INHIBITION is on record as 68.9%.

`Clc1ccc(OCCCN2CCN(c3cnccn3)CC2)cc1`: the INHIBITION stood at 54.4%.

Take `CN(c1ccc(-c2nc(C3CC3)no2)cn1)C1CCOCC1`: the INHIBITION came to -99.6%.

Regarding `Cc1nc(C(=O)N(CC(=O)N(C)C)CC(F)(F)F)c2ccccn12`, the INHIBITION stood at 53.3%.

In the case of `CS(=O)(=O)N1CCC2(CCN(C(=O)c3cccnc3)CC2)C1`, the INHIBITION is given as 58.8%.

In the case of `CCOc1ncccc1NC(=O)N1CCCC(CNC(N)=O)C1` (stereo not drawn), the INHIBITION turned out to be 22.8%.

As to `CCSCCn1cc(-c2ncc[nH]2)nn1`, the INHIBITION was found to be 59.1%.

The values above are taken from ChEMBL document CHEMBL4513216, “Probing the Open Global Health Chemical Diversity Library for Multistage-Active Starting Points for Next-Generation Antimalarials” (ACS Infect Dis, 2020).
